# Measured values from PubChem BioAssay AID504848 (National Center for Advancing Translational Sciences (NCATS), 2011).
# Among all 2,300 compounds or so, about 1,400 (61%) were called active. Not shown: some 29% with an inconclusive outcome. So high a share suggests a set chosen from earlier hits. Some of the results follow. A number with no mark means an inactive call. The call rests on the fitted dose curve; in most records, active means well fitted inhibition curve with a large enough effect; inconclusive means small, poorly fitted or top-dose-only effect, or effect the other way; inactive means no such curve, though single readings can be large or run the other way.
# Test: Confirmation screen for delayed death inhibitors of the malarial parasite plastid, 96 hour incubation; further: nearly all actives have a fitted effect of over 60% in size
# Conditions: P. falciparum luciferase growth in erythrocytes; series mostly up to 28.7 µM; activity change, negative = inhibition: at the top concentration
# Outline: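 Erythrocytes infected with luciferase-expressing P. falciparum (2% hematocrit, 0.1% parasitemia final) in RPMI 1640 with 0.5% Albumax, exposed to compounds 96 h at 37 C, 5% CO2. Growth inhibition read as decreased luciferase luminescence.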
# On the % scale 0 is the no-effect control and ±100 the full control effect; potency means the concentration at half of the fitted maximal effect.
Structure (SMILES),Potency,"activity change, negative = inhibition"
COc1cc(/C=C/C(=O)c2ccc(O)cc2)ccc1OCC#N,10 µM (active),–
Cc1ccc(NC2=CC(=O)CC(C)(C)C2)cc1Cl,12.6 µM (active),–
CCC(C(=O)O)C1OC(C(C)C(O)C(C)C(=O)C(CC)C2OC3(C=CC(O)C4(CCC(C)(C5CCC(O)(CC)C(C)O5)O4)O3)C(C)CC2C)C(C)CC1C (stereo unspecified),0.178 µM (active),–
COc1cc(/C=C(/C(=O)c2cccs2)c2nc3ccccc3[nH]2)ccc1O,3.98 µM (active),–
S=c1[nH]nc(COc2ccccc2)n1/N=C/C(Cl)=C/c1ccccc1,12.6 µM (active),–
COc1ccc(-c2nnc3ccc(SCC(=O)Nc4nc5ccc(C)cc5s4)nn23)cc1OC,0.158 µM (active),–
Cc1[nH]c(=O)c(C(=O)/C=C/c2ccccc2)c2c1CCCC2,4.47 µM (active),–
Cc1ccc2c(c1)c1c3n2CCN(C(=O)CCl)C3CCC1 (stereo unspecified),14.1 µM (active),–
Cc1c(C(=O)C(=O)N2CCCc3ccccc32)c2ccccc2n1C,12.6 µM (active),–
Cc1ccc(NC(=O)CN2C(=O)S/C(=C\c3ccccn3)C2=O)cc1C,–,-6.39%
CC1=Nc2cc(C(=O)N3CCCC3)ccc2Sc2c(C)ccc(C)c21,3.16 µM (active),–
Cc1nn(-c2ccccc2)c(N2CCCC2)c1/C=N/NC(=S)Nc1ccccc1F,12.6 µM (active),–
CN(C)S(=O)(=O)c1cccc(NC(=S)N/N=C/c2cc(Br)ccc2O)c1,3.98 µM (active),–
Cc1c(OC(C)C(=O)NCC2CCC(C(=O)O)CC2)ccc2c1oc(=O)c1ccccc12 (stereo unspecified),12.6 µM (active),–
O=C(COc1cccc2ccccc12)Nc1ccc(Cl)cc1C(=O)O,–,2.28%
COc1ccccc1-c1cc(C(=O)N/N=C/c2sccc2C)c2ccccc2n1,3.55 µM (active),–
CCOc1ccc(NC(=O)C[n+]2ccc(N(C)C)cc2)cc1,0.501 µM (active),–
Cc1ccccc1-n1c(SCC(=O)c2c(N)n(C3CC3)c(=O)[nH]c2=O)nnc1N1CCOCC1,7.94 µM (active),–
CCOc1ccc(CN2CCN(Cc3ccc4cc(F)ccc4n3)CC2CCO)cc1 (stereo unspecified),14.1 µM (active),–
Cc1ccc(-c2csc3nc[nH]c(=O)c23)cc1,–,-26.9%
COc1ccc2c(C)cc(Sc3nnnn3-c3ccccc3)nc2c1,15.8 µM (active),–
c1ccc2c(c1)Nc1cc3ccccc3cc1S2,3.98 µM (active),–
Cc1cccc(N2CCN(C(=O)C3CCN(c4ncnc5c4nc4n5CCCCC4)CC3)CC2)c1C,11.2 µM (active),–

Structure (SMILES),Potency,"activity change, negative = inhibition"
CCOc1cc(/C=C2/C(=O)ON=C2C)ccc1OCc1ccccc1,–,4.29%
CN(CC(=O)Nc1ccc(Cl)cc1)C(=O)Cc1c(F)cccc1Cl,10 µM (active),–
CN1CC2=Cc3ccccc3OC23Oc2ccccc2C=C3C1,3.16 µM (active),–
COC(=O)c1ccc(COc2ccc(-c3nnn(CC(N)=O)n3)cc2)cc1,1.58 µM (active),–
Cc1cc(=O)n2nc(N3CCC(C(=O)NCc4ccc(Cl)cc4)CC3)sc2n1,10 µM (active),–
O=C(NC1CCCCC1)C(c1ccncc1)N(Cc1ccccc1)C(=O)c1ccc(-c2ccccc2)[nH]1 (stereo unspecified),3.98 µM (active),–
Cc1nn2c(Nc3ccccc3)c3c(nc2c1-c1ccccc1)CCC3,14.1 µM (active),–
CC1CCN(c2ccc3nnc(CCC(=O)N4CCN(c5ccccc5F)CC4)n3n2)CC1,10 µM (active),–
Cc1ccc(-n2c(SCC(=O)Nc3ncc(Cl)cc3Cl)nc3ccccc32)cc1,11.2 µM (active),–
COc1ccc2[nH]c3c(NCCN(C(C)C)C(C)C)ncnc3c2c1,3.98 µM (active),–
Cc1ccc(-c2cc(C(=O)N/N=C/C=C/c3ccco3)c3ccccc3n2)cc1C,14.1 µM (active),–
CC1CCCC(NC(=O)c2cc(-c3ccncc3)nc3ccccc23)C1C (stereo unspecified),11.2 µM (active),–
O=S(=O)(Nc1cccc2ncccc12)c1cccs1,3.55 µM (active),–
C#CC[N+]1(CC#Cc2ccc(C#CC[N+]3(CC#C)CCOCC3)cc2)CCOCC1,5.62 µM (active),–
COC(=O)[C@]1(CC(C)C)N[C@H](c2ccc(-c3ccc(F)cc3)c(OC)c2)[C@@H]2C(=O)N(C)C(=O)[C@@H]21,2 µM (active),–
CCn1c(=O)n(CC)c2cc(N3CCCC3)c(NC(=O)c3ccc(C)cc3)cc21,7.08 µM (active),–
OC(c1ccccc1)(c1ccccc1)C1CCN(C(=S)NCCc2ccccc2)CC1,5.01 µM (active),–
C=CCSC(=C(C#N)C#N)c1cc2c([nH]1)CCCC2,4.47 µM (active),–
COc1ccc2nc3cc(Cl)ccc3c(Nc3cc(C(C)C)c(O)cc3C)c2c1,0.0251 µM (active),–
Cc1cc(Br)ccc1NC(=O)CNC(=O)Cn1ncc(Cl)c(Cl)c1=O,11.2 µM (active),–
O=S(=O)(c1ccc(Cl)c(NC(=S)N/N=C/c2ccc(O)cc2)c1)N1CCOCC1,5.01 µM (active),–
CNC(=S)N(CCc1c(C)[nH]c2ccc(Cl)cc12)Cc1cccnc1,12.6 µM (active),–
CCOC(=O)C[n+]1c(C)ccc2c1CCC2,12.6 µM (active),–
